# Assay results published in PubChem BioAssay AID588325 (National Center for Advancing Translational Sciences (NCATS), 2011).
# Results filed as inconclusive are left out. The source made the active and inactive calls. Calls come from the whole dose curve; as a rule, active = well fitted curve in the direction sought with a large enough effect; inconclusive = small, poorly fitted or top-dose-only effect, or effect the other way, or another doubt; inactive = no such curve, though single readings can be large or run the other way.
# Assay: Confirmatory Assay to Find Inhibitors of T. brucei phosphofructokinase: Cytotoxictity in KB-3-1
# Settings: KB-3-1 human cells cytotoxicity counter-screen; series mostly up to 46.1 µM; activity change, negative = cytotoxicity: at the top concentration
# From the text: Various species of the protozoan family Trypanosomatidae are responsible for a range of serious human diseases in tropical and subtropical areas of the world. […] Many of the disorders caused by trypanosomatids are fatal if left untreated, but most currently used drugs are inefficient and toxic.
# Oxidative metabolism involving the mitochondrial tricarboxylic acid cycle and oxidative phosphorylation are repressed in these parasites, and recent RNA interference (RNAi) experiments have shown that even partial depletion of certain individual glycolytic enzymes can lead to the death of cultured parasites. One such glycolytic enzyme, phosphofructokinase (PFK), catalyzes the formation of fructose-1,6-bisphosphate (F1,6BP) and ADP from fructose-6-phosphate (F6P) and ATP, and in many metabolic circumstances makes an important contribution to the control of flux through the glycolytic pathway. As a specific glycolytic target, PFK is particularly attractive as it catalyzes the first irreversible step in glycolysis, and structural and kinetic studies have shown very substantial and essential differences from corresponding host enzymes, allowing for the discovery of parasite-selective inhibitors.
# Confirmed qHTS active compounds were tested for toxicity against the KB-3-1 human cervical carcinoma cell lines. This line havs historically been used as representative human cells in in vitro Trypanosoma assays, and so provide a relevant surrogate for human cells in testing Tb PFK inhibitor toxicity.
# NIH Chemical Genomics Center [NCGC]
# NIH Molecular Libraries Probe Centers Network [MLPCN]
# Assay Submitter (PI): Malcom Walkinshaw, University of Edinburg
# KB-3-1 cells were dispensed into white solid 1536-microwell plates in 5 uL media (high glucose DMEM, 10% FBS) with a Thermo Multidrop. The plates were incubated at 37 degrees Celsius for 2 hours, and subsequently treated with compounds using the Kalypsys pin tool, delivering 23 nL of test compounds to each well. The plates were then incubated for an additional 72 hours at 37 degrees Celsius. Cytotoxicity was assessed by adding 2.5 uL of Cell-Titer Glo (Promega, Madison, WI) via Multidrop, incubating at room temperature for 10 min and reading luminescence on the Perkin Elmer ViewLux using a 1 second exposure and 1x binning. DMSO-treated cells were included as negative control, while media-only wells were used as a positive control equivalent to 100% cell toxicity for the sake of data normalization.
row,SMILES,"activity change, negative = cytotoxicity"
1,O=C(Cc1ccc(Cl)c(Cl)c1)Nc1ccc(S(=O)(=O)Nc2cccc(C(=O)O)c2)cc1,11.4% (inactive)
2,O=C(Cc1ccc(Cl)c(Cl)c1)Nc1ccc(S(=O)(=O)O)cc1,6.38% (inactive)
3,Cc1cc(N[S+](=O)([O-])c2ccc3cc(NC(=O)Cc4ccc(Cl)c(Cl)c4)ccc3c2)no1,-2.44% (inactive)
4,Cc1cc(NS(=O)(=O)c2ccc(NC(=O)Cc3ccc(Cl)cc3)cc2)no1,-0.216% (inactive)
5,Cc1cc(NS(=O)(=O)c2ccc(NC(=O)C(C)(C)c3ccc(Cl)c(Cl)c3)cc2)no1,13.5% (inactive)
6,Cc1cc(NS(=O)(=O)C2CCN(C(=O)Cc3ccc(Cl)c(Cl)c3)CC2)no1,-7.05% (inactive)
7,Cc1cc(NS(=O)(=O)c2ccc(NC(=O)Cc3ccc(C)c(C)c3)cc2)no1,-4.17% (inactive)
8,Cc1cc(NS(=O)(=O)Cc2ccc(NC(=O)Cc3ccc(Cl)c(Cl)c3)cc2)no1,-0.6% (inactive)
9,Cc1cc(NS(=O)(=O)c2cccc(NC(=O)Cc3ccc(Cl)c(Cl)c3)c2)no1,-5.11% (inactive)
10,Cc1cc(NS(=O)(=O)c2ccc(NC(=O)CCc3ccc(Cl)c(Cl)c3)cc2)no1,-12.1% (inactive)
11,Cc1cc(NS(=O)(=O)c2ccc(NC(=O)Cc3ccc(Cl)c(Cl)c3)cc2)n(C)n1,4.89% (inactive)
12,Cc1cc(NS(=O)(=O)c2ccc(NC(=O)Cc3ccc(Cl)cc3Cl)cc2)no1,5.04% (inactive)
13,Cc1cc(NS(=O)(=O)c2ccc(N(C)C(=O)Cc3ccc(Cl)c(Cl)c3)cc2)no1,-0.538% (inactive)
14,O=C(Cc1ccc(Cl)c(Cl)c1)Nc1ccc(S(=O)(=O)Nc2ccc(C(=O)O)cc2)cc1,8.3% (inactive)
15,Cc1cc(NS(=O)(=O)c2ccc(NC(=O)c3ccc(Cl)c(Cl)c3)cc2)no1,-2.15% (inactive)
16,Cc1cc(NS(=O)(=O)c2ccc(NC(=O)Cc3ccc(Cl)c(F)c3)cc2)no1,-4.78% (inactive)
17,Cc1cc(NS(=O)(=O)c2ccc(NC(=O)Cc3ccc4ccccc4c3)cc2)no1,9.72% (inactive)
18,Cc1cc(NS(=O)(=O)c2ccc(NS(=O)(=O)Cc3ccc(Cl)c(Cl)c3)cc2)no1,7.09% (inactive)
19,COc1ccc(CC(=O)Nc2ccc(S(=O)(=O)Nc3cc(C)on3)cc2)cc1OC,-4.67% (inactive)
20,Cc1cc(NS(=O)(=O)CCNC(=O)Cc2ccc(Cl)c(Cl)c2)no1,11.2% (inactive)
21,COc1ccc(CC(=O)Nc2ccc(S(=O)(=O)Nc3cc(C)on3)cc2)cc1C,-9.25% (inactive)
22,Cc1cc(NC(=O)c2ccc(NC(=O)Cc3ccc(Cl)c(Cl)c3)cc2)no1,0.287% (inactive)
23,Cc1cc(NS(=O)(=O)c2ccc(NC(=O)Cc3cccc(Cl)c3)cc2)no1,-2.52% (inactive)
24,Cc1cc(NS(=O)(=O)c2ccc(NC(=O)Cc3ccc(C)c(F)c3)cc2)no1,-3.65% (inactive)
25,Cc1cc(NS(=O)(=O)c2ccc(C(=O)NCc3ccc(Cl)c(Cl)c3)cc2)no1,21.8% (inactive)
26,O=C(Cc1ccc(Cl)c(Cl)c1)Nc1ccc(S(=O)(=O)Nc2ccon2)cc1,-0.619% (inactive)
27,Cc1cc(NS(=O)(=O)c2ccc(NCCc3ccc(Cl)c(Cl)c3)cc2)no1,2.76% (inactive)
28,O=C(Cc1ccc(Cl)c(Cl)c1)Nc1ccc(S(=O)(=O)Nc2cncnc2)cc1,5.74% (inactive)
